L3MBTL1 inh = blocks human L3MBTL1; AlphaScreen L3MBTL1–H3K9me1 peptide binding; Potency, µM (doses to about 57.1 µM), for the others: at the top dose activity, negative = inhibition, usual class: inhibitors; 0.66% of 230,000 active; AID 485360; further: on the % scale 0 is the no-effect control and ±100 the full control effect; nearly all actives have a fitted effect of over 60% in size
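Read-out is AlphaScreen signal from streptavidin donor and nickel chelate acceptor beads (10 ug/mL final each) bridging L3MBTL1 (50 nM) and biotinylated K9-monomethylated H3(1-15) peptide (75 nM), after 30 min compound exposure at room temperature.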
G9a inh = G9a (human) methyltransferase inhibition. Potency, µM (titrated, usually from 102 µM), without a hit: at the top dose activity, negative = inhibition, most hits filed as inhibitors. G9a H3K9 monomethylation, AlphaScreen, 2 h. 8.8% of 350,000 active. Q96KQ7. AID 504332; further: on the % scale 0 is the no-effect control and ±100 the full control effect; nearly all actives have a fitted effect of over 75% in size
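Using a bead-based AlphaScreen, monomethylated H3K9 product from 2 h room-temperature reactions (G9a 20 nM, peptide 500 nM, SAM 20 uM) was detected with 0.5 ug/mL rabbit anti-H3K9me1 antibody.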
JMJD2A Tudor inh = inhibitors of human JMJD2A Tudor domain | AlphaScreen JMJD2A-Tudor / H3K4me3 peptide binding | AID 504339 | Potency, µM (top dose mostly 114 µM), for the others: at the highest dose activity change, negative = inhibition, most hits filed as inhibitors | 4.4% of 390,000 active; further: on the % scale 0 is the no-effect control and ±100 the full control effect; nearly all actives have a fitted effect of over 50% in size
HP1b binding inh = inhibitors of HP1-beta chromodomain binding to methylated histone tails | Potency, µM (top dose mostly 114 µM), inactives show top-dose activity change, negative = inhibition, hits mostly inhibitors | 0.56% of 390,000 active | AlphaScreen HP1-beta / biotin-H3K9me3 peptide binding | P83916; further: nearly all actives have a fitted effect of over 70% in size
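HP1-beta protein (50 nM final) preincubated 30 min at room temperature with biotinylated H3(1-18)K9me3 peptide (50 nM) in PBS pH 7.4, 0.01% Tween-20, then compound added for 30 min. AlphaScreen streptavidin donor/nickel chelate acceptor beads (10 ug/mL final), 30 min dark, luminescence read.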
BAZ2B inh = blocks human BAZ2B; Q9UIF8; AlphaScreen BAZ2B-H3K14Ac peptide displacement; Potency, µM (highest dose often 114 µM), inactives show top-dose activity change, negative = inhibition, usual class: inhibitors; 4.4% of 360,000 active; AID 504333; further: on the % scale 0 is the no-effect control and ±100 the full control effect; nearly all actives have a fitted effect of over 60% in size
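AlphaScreen displacement of biotin-H3(5-23)K14Ac peptide (50 nM final) from BAZ2B (50 nM final) in PBS pH 7.4, 0.01% Tween-20; complex preformed 30 min RT, then compounds (top 110 uM) 30 min RT, beads 20 min dark.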
Numbers without * were called inactive; ? = inconclusive; / = no result given; ! = not active in a repeat; [ ] = dose if it differs, or a comment. Most compounds without a hit are left out; they make up all but 11% or so of the library. The call rests on the fitted dose curve; in most records, active means well fitted inhibition curve with a large enough effect; inconclusive means small, poorly fitted or top-dose-only effect; inactive means no such curve, though single readings can be large or run the other way. Potency means the concentration at half of the fitted maximal effect.

SMILES	L3MBTL1 inh	G9a inh	JMJD2A Tudor inh	HP1b binding inh	BAZ2B inh
O=[N+]([O-])c1ccccc1/C=C/C=N/n1c(-c2ccco2)n[nH]c1=S	-17%[2.29 µM]	-131%	22µM*	-15%	?
COc1ccc(OC)c(S(=O)(=O)NCCc2sc(-c3cccnc3)nc2C)c1	/	-5%[59 µM]	-15%	20%[57 µM]	3%
COc1ccc(NCC(=O)Nc2ccc(Cl)cc2C)c(OC)c1	-14%	1.4µM*	50µM*	?	50µM*
S=c1[nH]nc(CSCc2ccccc2Cl)n1-c1ccccc1	0%	/	11%	18%	-4%
CCOC(=O)c1c(C)c(-c2ccccc2)n(CC(=O)Nc2cc(C)ccc2OC)c1C	/	-6%[59 µM]	-18%	14%	-8%
COc1ccc2ccccc2c1CNC(C)c1ccccc1 (stereo not drawn)	-9%[2.29 µM]	20%[0.501 µM]	79µM*	-5%	?
O=C(CCc1nc2ccccc2s1)Nc1cccnc1	-2%	40µM*	-18%	30%	?
CCOc1ccc(/C=C/c2nc(C#N)c(NC(C)c3ccccc3)o2)cc1 (stereo not drawn)	/	-37%[59 µM]	-22%	9%	-27%
Cc1ccc(-c2csc(NS(=O)(=O)c3cccc(F)c3)n2)o1	28µM*	/	56µM*	-32%	/
Cc1ccc(CNc2ccc3c(c2)OCO3)c(C)c1	/	13µM*	/	/	45µM*
Cc1cccc(C)c1NC(=S)N/N=C/c1ccccc1C(=O)O	5%	/	6%[11.4 µM]	36%	-2%
COc1ccc2nc(C)cc(SCC(=O)OC(C)C)c2c1	?	31%	-3%	18%	-17%
NC(=O)c1ccc(NC(=O)CS(=O)(=O)c2cn(CC(=O)N3CCCC3)c3ccccc23)cc1	/	25µM*	-2%	60%	-19%
Cc1ccc(/C=C/c2onc(C)c2S(=O)(=O)N2CCC(C(=O)NCC(C)c3ccccc3)CC2)cc1 (stereo not drawn)	/	5%[59 µM]	-19%	17%[57 µM]	-1%
COC1=C(Nc2ccccc2)C(=O)c2ccccc2C1=O	32µM*	11µM*	14µM*	35µM*	14µM*
O=C(NCc1ccccc1Cl)c1ccc2c(c1)ncn2-c1cccc(F)c1	/	-6%[59 µM]	-5%	-4%	-6%
NS(=O)(=O)c1ccc(SCc2ccccc2)nc1	/	/	-7%	29%	/
CCc1ccc[n+](-c2[nH]c(=O)sc2/C=N/N=C(\[O-])c2ccncc2)c1	/	40µM*	-12%	24%	?
Cc1ccc(OCCN(C)C(=O)CC2C(=O)NCCN2CC(C)(C)C)cc1 (stereo not drawn)	-8%	50µM*	-23%	35%	-10%
COc1ccc(Cn2cc(C(=O)c3ccc(C)c(C)c3)c(=O)c3ccccc32)cc1	/	-24%[59 µM]	-19%	17%	-26%
COc1ccc(C(=O)COC(=O)c2ccccc2NS(=O)(=O)c2ccc(O)c([N+](=O)[O-])c2)cc1	-27%	?	?	-29%	56µM*
COc1ccc(-c2nc3cccc(C)n3c2Nc2ccc(C)cc2)cc1	/	/	40µM*	-21%	/
O=C(NNS(=O)(=O)c1cccc(Cl)c1Cl)c1cccc(S(=O)(=O)N2CCOCC2)c1	6%	32µM*	?	8%	3%
Cc1ccc(N/N=C(\Cc2nc3ccccc3[nH]2)c2ccccc2)cc1	-1%	7.1µM*	?	?	?
COc1cc(-c2nnc(SCC(=O)N3CCOCC3)o2)cc(OC)c1OC	/	40µM*	-28%	9%	-5%
SMILES	L3MBTL1 inh	G9a inh	JMJD2A Tudor inh	HP1b binding inh	BAZ2B inh
Cc1ccc(-c2csc(NC(=O)CSC3=NCCS3)n2)cc1	-6%	1%[59 µM]	15%	51%	-3%
N#Cc1c(-c2ccccc2)nc(SCC(=O)Nc2ccccc2)[nH]c1=O	5%	?	-10%	23%	-21%
COC(=O)c1cc2oc3ccccc3c2n1Cc1c(F)cccc1Cl	/	13%[59 µM]	-17%	37%	6%
COc1ccc(S(=O)(=O)N(CC(=O)Nc2ccccc2Br)Cc2ccccc2)cc1	/	32%[59 µM]	8%	44%	8%
COc1ccc(S(N)(=O)=O)cc1C(=O)OCC(=O)N1CC(=O)Nc2ccccc21	4%	?	-12%	-13%	10%
O=S(=O)(c1ccc2c(c1)OCO2)N1CCN(c2nc(-c3cccs3)nc3ccccc23)CC1	/	/	-10%	30%	/
O=S(=O)(c1ccc(=S)[nH]c1)N1CCCC1	6%	/	?	-3%	/
COc1ccccc1/C=C/C(=O)NCC(=O)N/N=C/c1ccccc1	/	31%	-13%	34%	-37%
COc1ccc(-n2c(CN3CCC(C)CC3)nc3ccc([N+](=O)[O-])cc3c2=O)c(OC)c1	/	?	-24%	12%	?
CCCC(=O)N(c1ccc2oc(=O)sc2c1)S(=O)(=O)c1cccs1	-14%	40µM*	-13%	38%	-6%
O=C1NCC2=C1C(c1ccc(Br)cc1)Nc1ccccc1N2 (stereo not drawn)	-5%	45µM*	-31%	17%	-3%
CC(C)NCc1cccc([N+](=O)[O-])c1	-2%	2.5µM*	20µM*	?	56µM*
C=CCN1C(=O)S/C(=C/c2ccc(Sc3nc4ccccc4[nH]3)o2)C1=O	-10%	2µM*	-16%	25%	-2%
COc1ccc(CCNC(=O)c2ccc3c(c2)N(Cc2ccccc2C)C(=O)c2ccccc2S3)cc1OC	/	-2%[59 µM]	-28%	53%	13%
CCN1CCN(Cc2ccc(NC(=O)c3cc(NC(=O)c4cnn(-c5ccccc5)c4N)cc(OC)c3)cc2C(F)(F)F)CC1	/	?	?	-17%	?
COc1ccc(NC(=O)CCCn2cnc3ccccc3c2=O)cc1	/	28µM*	-21%	-13%	-32%
Nc1nn(-c2ccccc2)c(N)c1N=Nc1cccc(F)c1	-19%	20µM*	35µM*	?	35µM*
COC(=O)CN1C(=O)C(C)(C)c2cc(S(=O)(=O)Nc3ccc(Br)cc3F)ccc21	/	-1%[59 µM]	-20%	15%[57 µM]	-11%
O=C(CN1CCN(c2ccccc2F)CC1)c1ccc(O)cc1O	/	-28%	-23%	12%[57 µM]	-29%
CCCOc1ccccc1OCC(=O)Nc1cccc(S(=O)(=O)NC2=NCCC2)c1	-11%	-42%	-10%	20%	15%
C=CCn1c(NCc2ccco2)nc2ccccc21	2%	-4%[59 µM]	-4%	38%	-30%
Cc1coc2c1C(=O)C(=O)c1c-2ccc2c(C)cccc12	/	?	35µM*	?	35µM*
FC(F)(F)c1ccccc1/C=N/n1c(COc2ccccc2)n[nH]c1=S	/	20µM*	?	?	?

High-throughput results deposited in PubChem BioAssay by National Center for Advancing Translational Sciences (NCATS).
